Records with an inconclusive call do not appear. The source made the active and inactive calls. Calls follow the shape of the dose curve; as a rule, active = well fitted curve in the direction sought with a large enough effect; inconclusive = small, poorly fitted or top-dose-only effect, or another doubt; inactive = no such curve, though single readings can be large; an effect the other way counts as inactive or inconclusive.
These molecules were tested against Rap guanine nucleotide exchange factor 3 (Homo sapiens) (UniProt O95398) (assay: Counterscreen qHTS for antagonist of cAMP-regulated guanine nucleotide exchange factor 3 (EPAC1) (AID 1645888;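 also: fluorescence loss as bound BODIPY-GDP is released from Rap1B; % of control where 0% means no effect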)). Conditions: Rap1B-BODIPY-GDP nucleotide exchange, fluorescence; series mostly up to 154 µM; activity change, negative = inhibition: at the top concentration.
In short: (§1)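 Rap1B–BODIPY-GDP (250 nM) with 50 uM GDP; compounds pin-transferred to 9.74 nM–152 uM final (activator) or from 7.32 nM upwards (inhibitor). Fluorescence Ex/Em 480/540 nm read at 5 and 30 min, then after adding cAMP or buffer, at room temperature.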

Sequence of Rap guanine nucleotide exchange factor 3 (Homo sapiens) (O95398 whole entry, looked up): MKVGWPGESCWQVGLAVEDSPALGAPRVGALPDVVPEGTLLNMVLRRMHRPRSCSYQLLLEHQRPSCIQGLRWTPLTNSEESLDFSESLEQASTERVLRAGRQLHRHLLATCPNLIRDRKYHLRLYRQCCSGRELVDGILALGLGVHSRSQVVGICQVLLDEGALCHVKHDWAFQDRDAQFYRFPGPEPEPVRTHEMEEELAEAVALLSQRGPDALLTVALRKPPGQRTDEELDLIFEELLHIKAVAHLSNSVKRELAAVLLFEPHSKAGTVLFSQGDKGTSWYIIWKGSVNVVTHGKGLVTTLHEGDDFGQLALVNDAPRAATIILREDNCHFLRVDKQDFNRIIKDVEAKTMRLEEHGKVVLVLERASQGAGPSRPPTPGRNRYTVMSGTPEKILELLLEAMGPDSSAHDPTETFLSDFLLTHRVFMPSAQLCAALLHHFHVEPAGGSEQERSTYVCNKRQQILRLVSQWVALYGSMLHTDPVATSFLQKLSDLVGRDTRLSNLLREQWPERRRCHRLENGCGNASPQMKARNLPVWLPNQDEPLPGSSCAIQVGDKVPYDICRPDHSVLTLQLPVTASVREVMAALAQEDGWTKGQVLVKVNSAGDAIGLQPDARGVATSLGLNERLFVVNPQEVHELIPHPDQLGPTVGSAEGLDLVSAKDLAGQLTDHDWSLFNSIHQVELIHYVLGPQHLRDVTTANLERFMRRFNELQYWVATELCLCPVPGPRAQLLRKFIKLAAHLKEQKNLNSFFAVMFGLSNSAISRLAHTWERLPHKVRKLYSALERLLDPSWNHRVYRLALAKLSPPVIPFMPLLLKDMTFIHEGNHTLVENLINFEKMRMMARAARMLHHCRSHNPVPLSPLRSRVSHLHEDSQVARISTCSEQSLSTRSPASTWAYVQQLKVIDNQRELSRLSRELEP

Row | SMILES | activity change, negative = inhibition
1 | Cc1cccn2cc(CCNC(=O)c3ccco3)nc12 | -20.8% [at 30.8 µM] (inactive)
2 | Cn1c(C(O)c2ccc(Br)cc2)nc(Cl)c1Cl (stereo not given) | -0.272% [at 30.8 µM] (inactive)
3 | O=C(c1ccccc1)c1coc2ccc(O)c(Cl)c12 | -20.3% [at 30.8 µM] (inactive)
4 | CCc1nnc(NS(=O)(=O)c2ccc(NCc3cc(Cl)ccc3O)cc2)s1 | -8.7% [at 30.8 µM] (inactive)
5 | O=c1c2cc([N+](=O)[O-])cc([N+](=O)[O-])c2[nH]n1-c1ccccc1 | -31.5% [at 30.8 µM] (inactive)
6 | COC(=O)COc1ccc(C(c2c(C)[nH][nH]c2=O)c2c(C)[nH][nH]c2=O)cc1 | 13.4% (inactive)
7 | COc1ccc(CNC(=S)N/N=C/c2ccc(OC)c(OC)c2)cc1 | 13.9% (inactive)
8 | O=S(=O)(O)c1cccc(N=Nc2c(O)ccc3ccccc23)c1 | -26.3% (inactive)
9 | COc1nc(C)cc(C)c1S(=O)(=O)c1ccc(Cl)cc1 | -12.6% [at 30.8 µM] (inactive)
10 | O=C1NC(=S)S/C1=C\c1ccc(SCc2ccccc2)o1 | 9.5% (inactive)
11 | Cc1ccc(S(=O)(=O)NCCC(=O)N2CCC(Cc3ccccc3)CC2)cc1 | -15.5% [at 30.8 µM] (inactive)
12 | COC(=O)c1cc2occc2n1Cc1cccc(C)c1 | 6.13% (inactive)
13 | Cc1ccn2c(=O)c(NC(=O)c3ccc(Br)o3)c(C)nc2c1 | -1.7% [at 30.8 µM] (inactive)
14 | COc1ccc(/C=N/Nc2nnc(C)n2N)cc1OC(C)=O | -5.42% (inactive)
15 | COc1cc(NC(=O)C2CCCCC2)c(OC)cc1NC(=O)CN1CCCCC1 | -6.17% [at 30.8 µM] (inactive)
16 | COc1ccc2nc3oc(C(=O)Nc4cccc(C(F)(F)F)c4)cc3cc2c1 | 9% (inactive)
17 | COc1cc(CNc2ccc(O)cc2)cc(Br)c1OCc1ccccc1 | 15.9% (inactive)
18 | Cc1ccc(C(=O)N2CCN(c3ccccc3)CC2)cc1S(=O)(=O)N1CCOCC1 | 5.67% (inactive)
19 | O=C(C1=C(O)C(=O)N(c2nc3ccc(Cl)cc3s2)C1c1ccco1)c1ccco1 (stereo not given) | -16.4% (inactive)
20 | CCC(COC)Oc1cc(NCc2ccccc2)c2ncn(C(C)C)c2c1 (stereo not given) | 15.2% (inactive)

Row | SMILES | activity change, negative = inhibition
21 | C/C(=N\NC(=O)c1cc(O)ccc1O)c1cccc(NC(=O)c2ccc(Cl)cc2)c1 | -11.1% (inactive)
22 | COc1ccc(C2CC(c3cccs3)=NN2C(=O)c2ccco2)cc1OC (stereo not given) | -16.2% [at 30.8 µM] (inactive)
23 | CCCCNC(=O)c1cc(-c2ccc3c(c2)OCO3)on1 | 6.2% (inactive)
24 | COc1ccc(Cl)cc1-n1c(=S)sc2c(=O)[nH]c(SCC(=O)NCCC(C)C)nc21 | -3.72% (inactive)
25 | O=C(c1ccco1)N(CCC(c1ccccc1)c1ccco1)Cc1ccccc1 (stereo not given) | -8.3% [at 30.8 µM] (inactive)
26 | CCN(CC(=O)Nc1ccccc1OC)C(=O)c1ccc(N(C)S(=O)(=O)c2ccc(C)cc2)cc1 | -6.02% (inactive)
27 | COc1cccc(CN(C)CC(=O)Nc2c(C)cccc2C(C)C)c1 | -8.13% [at 30.8 µM] (inactive)
28 | Cc1cccc(C)c1Nc1nn2c(=O)c3cc4c(cc3nc2s1)OCO4 | 30.7% (inactive)
29 | COc1ccc(S(=O)(=O)NC(CCSC)C(=O)NC2CCCCC2)cc1 (stereo not given) | 16.4% (inactive)
30 | Cc1nnc(SCc2nnc(-c3ccc(Cl)cc3)o2)n1-c1ccccc1 | -2.63% (inactive)
31 | Cc1ccc(S(=O)(=O)Nc2ccc3cc([N+](=O)[O-])ccc3c2[N+](=O)[O-])cc1 | 8.41% (inactive)
32 | O=S(=O)(N/N=C/c1cccnc1)c1ccc(Cl)c(Cl)c1 | -14.7% [at 30.8 µM] (inactive)
33 | COc1cccc(-n2ccn(CC(=O)NCc3ccc(C)cc3)c(=O)c2=O)c1 | 41.6% (inactive)
34 | C/C(Cc1ccccc1)=N\NC(=O)c1cccnc1 | -5.84% [at 30.8 µM] (inactive)
35 | O=C(CC(=O)NC1CCCCC1)N/N=C/c1ccc(Cl)cc1 | 21.2% (inactive)
36 | CC(=O)Nc1sc(/C(C#N)=C\c2cccc(Cl)c2)nc1-c1ccc(C)cc1 | 148% [at 30.8 µM] (inactive)
37 | COc1ccc(/C=N\NC(=O)c2cc3c(ccc4ccccc43)o2)cc1O | 0.0783% [at 30.8 µM] (inactive)
38 | CCc1ccc(C(=O)c2cn(CC(=O)Nc3cccc(OC)c3)c3ccc(OC)cc3c2=O)cc1 | -10.5% (inactive)
39 | CCN(CC)c1ccc2cc(-c3nc(-c4cccs4)no3)c(=O)oc2c1 | 416% (inactive)
40 | CCOC(=O)c1c(NC(=O)c2ccccc2OCC)sc2c1CCC(CC)C2 (stereo not given) | 8.67% (inactive)

Each molecule was assayed against Rap guanine nucleotide exchange factor 3 (Homo sapiens) (UniProt O95398) (assay: Counterscreen qHTS for agonist of cAMP-regulated guanine nucleotide exchange factor 3 (EPAC1) (AID 1645889; also: nearly all actives have a fitted effect of over 40% in size; also: potency is read from the fitted curve at half-maximal effect; as to activation: % of control where 0% means no effect)). Conditions: EPAC1 Rap1B-BODIPY-GDP exchange, fluorescence; series mostly up to 154 µM; activation: at the top concentration.
In short: as §1

Row | SMILES | activation | Potency
41 | Cc1cccn2cc(CCNC(=O)c3ccco3)nc12 | 19.7% [at 30.8 µM] (inactive) | –
42 | Cn1c(C(O)c2ccc(Br)cc2)nc(Cl)c1Cl (stereo not given) | 8.17% [at 30.8 µM] (inactive) | –
43 | O=C(c1ccccc1)c1coc2ccc(O)c(Cl)c12 | 44.7% [at 30.8 µM] (inactive) | –
44 | CCc1nnc(NS(=O)(=O)c2ccc(NCc3cc(Cl)ccc3O)cc2)s1 | 11.7% [at 30.8 µM] (inactive) | –
45 | O=c1c2cc([N+](=O)[O-])cc([N+](=O)[O-])c2[nH]n1-c1ccccc1 | 10.6% [at 30.8 µM] (inactive) | –
46 | COC(=O)COc1ccc(C(c2c(C)[nH][nH]c2=O)c2c(C)[nH][nH]c2=O)cc1 | 27% (inactive) | –
47 | COc1ccc(CNC(=S)N/N=C/c2ccc(OC)c(OC)c2)cc1 | 1.16% (inactive) | –
48 | O=S(=O)(O)c1cccc(N=Nc2c(O)ccc3ccccc23)c1 | -6.99% (inactive) | –
49 | COc1nc(C)cc(C)c1S(=O)(=O)c1ccc(Cl)cc1 | 27.8% [at 30.8 µM] (inactive) | –
50 | O=C1NC(=S)S/C1=C\c1ccc(SCc2ccccc2)o1 | 10.6% (inactive) | –
51 | Cc1ccc(S(=O)(=O)NCCC(=O)N2CCC(Cc3ccccc3)CC2)cc1 | 8.49% [at 30.8 µM] (inactive) | –
52 | COC(=O)c1cc2occc2n1Cc1cccc(C)c1 | 8.58% (inactive) | –
53 | Cc1ccn2c(=O)c(NC(=O)c3ccc(Br)o3)c(C)nc2c1 | -2.62% [at 30.8 µM] (inactive) | –
54 | COc1ccc(/C=N/Nc2nnc(C)n2N)cc1OC(C)=O | 26.9% (inactive) | –
55 | COc1cc(NC(=O)C2CCCCC2)c(OC)cc1NC(=O)CN1CCCCC1 | 11.1% [at 30.8 µM] (inactive) | –
56 | COc1ccc2nc3oc(C(=O)Nc4cccc(C(F)(F)F)c4)cc3cc2c1 | 5.51% (inactive) | –
57 | COc1cc(CNc2ccc(O)cc2)cc(Br)c1OCc1ccccc1 | 40.3% (inactive) | –
58 | Cc1ccc(C(=O)N2CCN(c3ccccc3)CC2)cc1S(=O)(=O)N1CCOCC1 | 35.5% (inactive) | –
59 | O=C(C1=C(O)C(=O)N(c2nc3ccc(Cl)cc3s2)C1c1ccco1)c1ccco1 (stereo not given) | 7.69% (inactive) | –
60 | CCC(COC)Oc1cc(NCc2ccccc2)c2ncn(C(C)C)c2c1 (stereo not given) | – | 7.94 µM (active)

Row | SMILES | activation | Potency
61 | C/C(=N\NC(=O)c1cc(O)ccc1O)c1cccc(NC(=O)c2ccc(Cl)cc2)c1 | 2.71% (inactive) | –
62 | COc1ccc(C2CC(c3cccs3)=NN2C(=O)c2ccco2)cc1OC (stereo not given) | 31.8% [at 30.8 µM] (inactive) | –
63 | CCCCNC(=O)c1cc(-c2ccc3c(c2)OCO3)on1 | 5.09% (inactive) | –
64 | COc1ccc(Cl)cc1-n1c(=S)sc2c(=O)[nH]c(SCC(=O)NCCC(C)C)nc21 | -8.69% (inactive) | –
65 | O=C(c1ccco1)N(CCC(c1ccccc1)c1ccco1)Cc1ccccc1 (stereo not given) | 15.8% [at 30.8 µM] (inactive) | –
66 | CCN(CC(=O)Nc1ccccc1OC)C(=O)c1ccc(N(C)S(=O)(=O)c2ccc(C)cc2)cc1 | 12.6% (inactive) | –
67 | COc1cccc(CN(C)CC(=O)Nc2c(C)cccc2C(C)C)c1 | 14.6% [at 30.8 µM] (inactive) | –
68 | Cc1cccc(C)c1Nc1nn2c(=O)c3cc4c(cc3nc2s1)OCO4 | 46.9% (inactive) | –
69 | COc1ccc(S(=O)(=O)NC(CCSC)C(=O)NC2CCCCC2)cc1 (stereo not given) | 12.5% (inactive) | –
70 | Cc1nnc(SCc2nnc(-c3ccc(Cl)cc3)o2)n1-c1ccccc1 | 21.8% (inactive) | –
71 | Cc1ccc(S(=O)(=O)Nc2ccc3cc([N+](=O)[O-])ccc3c2[N+](=O)[O-])cc1 | 6.17% (inactive) | –
72 | O=S(=O)(N/N=C/c1cccnc1)c1ccc(Cl)c(Cl)c1 | 6.45% [at 30.8 µM] (inactive) | –
73 | COc1cccc(-n2ccn(CC(=O)NCc3ccc(C)cc3)c(=O)c2=O)c1 | 16.8% (inactive) | –
74 | C/C(Cc1ccccc1)=N\NC(=O)c1cccnc1 | 15.7% [at 30.8 µM] (inactive) | –
75 | O=C(CC(=O)NC1CCCCC1)N/N=C/c1ccc(Cl)cc1 | -1.44% (inactive) | –
76 | CC(=O)Nc1sc(/C(C#N)=C\c2cccc(Cl)c2)nc1-c1ccc(C)cc1 | 23.7% [at 30.8 µM] (inactive) | –
77 | COc1ccc(/C=N\NC(=O)c2cc3c(ccc4ccccc43)o2)cc1O | 29.4% [at 30.8 µM] (inactive) | –
78 | CCc1ccc(C(=O)c2cn(CC(=O)Nc3cccc(OC)c3)c3ccc(OC)cc3c2=O)cc1 | 4.1% (inactive) | –
79 | CCN(CC)c1ccc2cc(-c3nc(-c4cccs4)no3)c(=O)oc2c1 | – | 79.4 µM (active)
80 | CCOC(=O)c1c(NC(=O)c2ccccc2OCC)sc2c1CCC(CC)C2 (stereo not given) | -10.2% (inactive) | –

Reference: PubChem BioAssay (NCATS)
